# MARV entry inh: qHTS for inhibitors of binding or entry into cells for Marburg Virus; Marburg virus pseudotyped entry inhibition, cell reporter; Potency, µM (highest dose often 37.8 µM), for the others: at the highest dose activity change, negative = inhibition, hits mostly inhibitors; 300,000 compounds, 1.8% hits; AID 540276, 2011; calls by dose curve; tested in HEK293 cells; also: potency is read from the fitted curve at half-maximal effect; % is scaled to controls: 0 for no effect and ±100 for the full control effect
# Cycloheximide cs: Cycloheximide Counterscreen for Small Molecule Inhibitors of Shiga Toxin; cell reporter, cycloheximide protein synthesis inhibition counterscreen; max response, %; 300,000 compounds, 12% hits; in the data active = max response mostly above about 13%, no sharp cut-off; inactive = mostly below about 14%; also: read at 38.3 µM for the half of the compounds with a filed dose; 0% is about no effect
# VACV mCherry inh: qHTS for Stage-Specific Inhibitors of Vaccinia Orthopoxvirus: mCherry Reporter Primary qHTS. 310,000 compounds, 0.63% hits. Vaccinia virus mCherry reporter infection, fluorescence. Potency, µM (doses to about 36.5 µM), inactives show at the top dose activity change, negative = inhibition, usual class: inhibitors. AID 720579, 2013; calls by dose curve; tested in A549 cells; also: potency is read from the fitted curve at half-maximal effect; % is scaled to controls: 0 for no effect and ±100 for the full control effect; nearly all actives have a fitted effect of over 35% in size
# LASV entry inh: qHTS for Inhibitors of binding or entry into cells for Lassa Virus. 300,000 compounds, 1.2% hits. Potency, µM (doses to about 37.9 µM), inactives show at the top dose activity change, negative = inhibition, usual class: inhibitors. Lassa virus pseudotype entry inhibition, cell reporter. AID 540256, 2011; calls by dose curve; tested in HEK293 cells; also: potency is read from the fitted curve at half-maximal effect; % is scaled to controls: 0 for no effect and ±100 for the full control effect; nearly all actives have a fitted effect of over 50% in size
# Vaccinia Venus: qHTS for Stage-Specific Inhibitors of Vaccinia Orthopoxvirus: Venus Reporter Primary qHTS; Vaccinia virus Venus reporter expression, fluorescence; Potency, µM (top dose mostly 36.5 µM), for inactives: at the top dose activity change, negative = inhibition, actives largely listed as inhibitors; 330,000 compounds, 0.46% hits; calls by dose curve; tested in A549 cells; also: potency is read from the fitted curve at half-maximal effect; % is scaled to controls: 0 for no effect and ±100 for the full control effect; nearly all actives have a fitted effect of over 30% in size
# Shiga toxin inh: A qHTS for Small Molecule Inhibitors of Shiga Toxin; 290,000 compounds, 9.2% hits; Vero cells, Shiga toxin protein synthesis inhibition reporter; inhibition, % at 38.7 µM; in the data active = inhibition mostly above about 28%, no sharp cut-off; inactive = mostly below about 43%; also: 0% is about no effect
# Active calls of the source: *; i = inactive; u = inconclusive; x = no result given; ! = a repeat was not active; [ ] = dose if it differs, or a comment. The full list was thinned out, with hits kept by preference.
SMILES,MARV entry inh,Cycloheximide cs,VACV mCherry inh,LASV entry inh,Vaccinia Venus,Shiga toxin inh
Cc1ccc2nc(NC(=O)C3=NN(c4ccccc4)C(=O)CC3)sc2c1,3%,8,x,x,x,31
CCC(=O)Nc1nnc(SCc2ccc(F)cc2)s1,0%,0,x,6%,-7%,32
Cc1ccc(S(=O)(=O)N[C@@H](CCCCN)C(=O)CCl)cc1,13µM*!,x,-15%,-34%,2%,x
O=C(CSc1nc2c([nH]c3ccccc32)c(=O)n1-c1cccc(Cl)c1)NCC1CCCO1 (configuration not stated),x,x,-1%,8%[46.1 µM],-1%,x
COc1cccc(N2C(=O)C(CC(=O)Nc3ccccc3)N(CCc3sccc3C)C2=O)c1 (configuration not stated),u,x,-8%,u,-6%,x
CCCCNc1cc(Cl)nc(N)n1,-14%[46.1 µM],-1,-12%,8%,-15%,-2
COC(C/C=C/C(=O)COCc1ccccc1)OC,x,18*,-11%,x,-12%,42*
Cc1ccc(N/C=C(/C#N)c2ccsc2)cc1,-26%,41*,-25%,-27%,-13%,132*
O=C(CSc1nnc(C2COc3ccccc3O2)o1)N1CCCCC1 (configuration not stated),x,-2,x,x,x,32
COc1cccc(OC)c1C(=O)O/N=C(\N)c1ccncc1,u,23*,u,-29%,-26%,-11
CCOc1ccc(NC(=O)Cn2nc(Cc3cccnc3)c3ccccc3c2=O)cc1,7%[46.1 µM],x,-12%,14%[46.1 µM],-6%,x
Cc1ccc(C2CC(c3ccco3)=NN2S(C)(=O)=O)cc1 (configuration not stated),-3%,28*,-10%,u,4%,40*
O=C(NCCC(=O)N1CCc2ccccc21)c1ccco1,19%[46.1 µM],30*,-7%,u,-8%,76*
COC(=O)/C(=C/Nc1cccc2ccccc12)[N+](=O)[O-],10%,28*,-6%,12%,-12%,53*
COc1ccccc1C(=O)Nc1ccc2c(c1)OCO2,6%,43*,x,-19%,x,61*
O=C(Nc1ccc(S(=O)(=O)Nc2ncccn2)cc1)c1ccc(F)c(S(=O)(=O)N2CCOCC2)c1,x,-2,-3%[7.34 µM],x,8%[7.34 µM],-7
CCOC(=O)/C(=C\c1cccnc1)C(=O)c1cc(C(C)=O)c(Nc2ccccc2)s1,u,-14,13µM*,u,11µM*,-36
C#CCCCO/N=C1\C[C@@H](O)[C@@H](O)[C@@H]2[C@@H]3C(=O)N(C[C@@H]4CCCO4)C(=O)[C@@H]3CC[C@H]12,4%[14.2 µM],x,x,x,x,x
CCOC(=O)C1(CCOC)CCN(Cc2ccncc2)CC1,1%[46.1 µM],-1,-2%,u,-15%,-4
Cc1cccc(N2CCN(C(=O)C3CCN(S(=O)(=O)c4cn(C)cn4)CC3)CC2)c1C,x,x,-21%,-9%[46.1 µM],-16%,x
CCOC(=O)c1ccc(NC(=O)c2ccccc2[N+](=O)[O-])cc1,15%,42*,-27%,u,-18%,58*
CCCCN1C(=O)C(=O)N(CC(=O)c2ccc3c(c2)OCO3)C1=O,4%,x,-16%,0%,-11%,x
C/C=C(\CS(=O)(=O)c1ccccc1)S(=O)(=O)c1ccccc1,-30%,15*,i,-5%,-5%,44*
Cc1c(C(=O)N2CCCC2)sc2ncnc(NCCCN3CCOCC3)c12,x,x,i,x,0%,x
O=c1c2cc3c(cc2n(Cc2ccc(Cl)cc2)c(=O)n1Cc1nc(-c2ccccc2)no1)OCO3,x,x,0%,-5%[46.1 µM],-10%,x
SMILES,MARV entry inh,Cycloheximide cs,VACV mCherry inh,LASV entry inh,Vaccinia Venus,Shiga toxin inh
CC(C)=C1CCC(C)CC1=NNC(N)=S (configuration not stated),-13%,x,-14%,u,-15%,x
Cc1cccc(NC(=S)N/N=C(\c2ccccc2)C(C)C)c1,-19%[46.1 µM],26*,-2%,u,1%,55*
CC1CCN(CC(=O)c2cccs2)CC1,8%,13*,i,17%,-10%,37*
COc1ccc(-c2nc(CSCC(=O)NCc3ccccc3Cl)c(C)o2)cc1OC,-2%[46.1 µM],x,-3%,-28%[46.1 µM],-18%,x
CC(C)(C)C1CCc2sc(-c3nnc(CCl)o3)cc2C1 (configuration not stated),x,32*,x,x,x,72*
O=C(Nc1ccc(-n2cccc2)cc1)C1CC1,-9%[46.1 µM],23*,i,2%,-7%,17
O=C(Nc1ccc(CN2CCOCC2)cc1)c1ccc(Cl)cc1Cl,x,17*,x,x,x,11
N/C(=N\OC(=O)COc1ccc2ccccc2c1)c1ccccn1,u,67*,-20%,u,-10%,128*
COc1ccc(/C=N/Nc2ncccc2[N+](=O)[O-])c(OC)c1,x,12,-22%,x,-12%,51*
Cc1cccc(C)c1NC(=O)C1c2ccccc2OCC(=O)N1CCc1c[nH]c2ccccc12 (configuration not stated),x,x,i,x,-2%,x
Cc1ccc(S(=O)(=O)N2CCN(c3nc(-c4cncn4C)nc4ccccc34)CC2)cc1,x,x,-8%,x,-28%,x
CC(=O)c1cnc(Nc2ccccc2)s1,-5%,34*,x,29%,-30%,44
COc1ccc(/C=C/C(=O)c2ccc(O)cc2)cc1,x,37*,-2%,x,-2%,64*
CC/C(=N/O)C(=O)c1ccc(Br)cc1,1%[46.1 µM],8,-23%,8.9µM*,5%,25
Cc1cc(C(C)(C)C)ccc1OCCCCN1CCCC1,u,30*,-2%,u,-24%,6
COc1ccc(C(=O)c2c[nH]c3ccccc23)cc1,u,61*,x,u,-25%,65*
COc1ccc(Cc2nc3ccc(C(=O)NCc4cc(C)no4)cc3o2)cc1,6%,57*,i,0%,-12%,66*

# Assay outcomes from PubChem BioAssay.
